Source: PubChem BioAssay (The Scripps Research Institute Molecular Screening Center)
UHRF1 binding = UHRF1 methylated DNA binding inhibitors, primary screen, counter-screen for MBD2 inhibitor project, biochemical, TR-FRET, human UHRF1, single concentration; UHRF1 binding to methylated oligo; 370,000 tested, 0.75% active; inhibition, % at 4.4 µM; AID 687016, 2013; E3 ubiquitin-protein ligase UHRF1 (Homo sapiens), Q96T88; in the data active means inhibition above about 21%;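 further: UHRF1 SRA domain binding a hemimethylated CpG hairpin DNA probe; 0% = median of test compound wells and 100% = reference inhibitor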
rCAG RNA binder = binders of r(CAG) RNA repeats, primary screen, biochemical, fluorescence; r(CAG) RNA repeat, TO-PRO-1 dye displacement fluorescence; 370,000 tested, 1.3% active; AID 651821, 2012; inhibition, % at 3 µM;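 active means inhibition above the plate cutoff, the mean of all test compounds on that plate plus 3 SD, cut at about 35% in these data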;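 further: 0% = DMSO alone and 100% = 100 µM mitoxantrone as full dye displacement; higher means more dye released from RNA so lower well fluorescence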
ABHD5-PLIN5 inh = ABHD5-PLIN5 interaction inhibitors, primary screen, cell lysate, split luciferase complementation, luminescence | Perilipin-5 (Homo sapiens) + 1-acylglycerol-3-phosphate O-acyltransferase ABHD5 (Homo … | Split G. princeps luciferase complementation, 4 h | inhibition, % at 4 µM | 360,000 tested, 0.78% active | AID 602281, 2012;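 active means inhibition above the mean inhibition across every tested compound plus 3 SD, cut at about 22% in these data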;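 further: 0% = DMSO only wells and the 100% control is not disclosed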
LEDGF integ inh = blockers of LEDGF/p75-dependent integrase strand transfer – biochemical, TR-FRET, high throughput, primary screen. HIV-1 integrase (with human LEDGF/p75). TR-FRET IN-LEDGF/p75 DNA integration, Eu/Cy5. inhibition, % at 3.7 µM. 370,000 tested, 0.64% active. AID 743269, 2014;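 active means inhibition above the screen-wide mean plus 3 SD, cut at about 13% in these data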;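 further: signal is the Cy5 over europium emission ratio at 671 and 618 nm; 0% = plate median of compound wells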
MBD2 inh = inhibitors of MBD2 binding to methylated DNA, primary screen, biochemical, TR-FRET, DNA-binding domain, human; Methyl-CpG-binding domain protein 2 (Homo sapiens), Q9UBB5; MBD2 binding to methylated oligonucleotide; inhibition, % at 4.4 µM; 370,000 tested, 0.31% active; AID 686964, 2013; in the data active means inhibition above about 13%
Target sequence (Q9UBB5 whole entry, looked up, the tested form may be a part): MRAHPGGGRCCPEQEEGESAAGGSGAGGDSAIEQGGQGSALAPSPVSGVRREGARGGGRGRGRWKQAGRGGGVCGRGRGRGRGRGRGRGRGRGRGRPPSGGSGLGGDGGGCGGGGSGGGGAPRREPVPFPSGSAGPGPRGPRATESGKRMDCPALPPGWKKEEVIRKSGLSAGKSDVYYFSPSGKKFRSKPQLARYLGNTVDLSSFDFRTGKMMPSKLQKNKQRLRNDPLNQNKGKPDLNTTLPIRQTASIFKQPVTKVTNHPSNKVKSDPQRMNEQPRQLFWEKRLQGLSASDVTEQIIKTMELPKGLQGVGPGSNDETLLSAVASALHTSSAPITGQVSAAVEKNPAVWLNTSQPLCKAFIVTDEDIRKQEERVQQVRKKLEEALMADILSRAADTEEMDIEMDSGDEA
PRMT1 inh = PRMT1 methyltransferase inhibitors, primary screen, biochemical, fluorescence polarization; Protein arginine N-methyltransferase 1 (Homo sapiens), Q99873; recombinant PRMT1, activity-based probe fluorescence polarization; inhibition, % at 2.79 µM; 370,000 tested, 1.3% active;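 active means inhibition above about 21% made by adding two undisclosed values, limit read from the data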
rCAG binder conf = small molecules binding CAG repeat RNA – biochemical, fluorescence, confirmation; shares compounds with rCAG RNA binder; r(CAG) RNA repeat, TO-PRO-1 dye displacement fluorescence; inhibition, % at 3 µM; 4,300 tested, 70% active;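 active means inhibition above a per-plate cutoff, the mean inhibition of sample wells plus 3 SD, cut at about 35% in these data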;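 further: loss of TO-PRO-1 fluorescence as compound displaces dye from 1x1 AA loop RNA; 0% = DMSO only wells and 100% = 100 µM mitoxantrone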
dCAG dye counter = displacement of TO-PRO-1 from CAG DNA duplex, counter-screen for rCAG RNA repeat binder project, biochemical, fluorescence, TO-PRO-1 dye, d(CAG) DNA oligo | shares compounds with rCAG RNA binder | d(CAG) DNA oligo TO-PRO-1 dye displacement | inhibition, % at 3 µM | 4,300 tested, 94% active;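 active means inhibition above its plate's cutoff, the mean test-well inhibition plus 3 SD, cut at about 4.8% in these data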;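 further: 0% = DNA dye mix with DMSO and 100% = 100 µM mitoxantrone; hits displace the dye from DNA and so lower well fluorescence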
DNA CAG DR = inhibitors of DNA CAG/GTC TO-PRO-1 complex, dose response, counter-screen for rCAG RNA repeat binder project, biochemical, fluorescence, TO-PRO-1 dye | AID 686960, 2013 | 250 tested, 20% active | shares compounds with rCAG RNA binder | DNA CAG/GTC duplex TO-PRO-1 dye displacement fluorescence | IC50, µM; in the data active means IC50 below about 10 µM
* hit, by the source's call; i = inactive; / = not tested or not shown. A selection: hits, their analogues and other compounds. The true share with any hit is near 4.1%.

SMILES	UHRF1 binding	rCAG RNA binder	ABHD5-PLIN5 inh	LEDGF integ inh	MBD2 inh	PRMT1 inh	rCAG binder conf	dCAG dye counter	others
O=C(N/N=C/c1ccc([N+](=O)[O-])o1)c1cn(-c2ccccc2)nc1-c1ccc(Cl)cc1	-2.3	7.9	4.0	0.4	-1.1	-3.8	/	/
Cc1c(C(=O)O)oc2ccc(S(=O)(=O)N(CC(C)C)CC(C)C)cc12	-1.4	46.0*	-4.0	1.8	-4.7	-5.4	24.8	3.4
COC(=O)c1c(N2C(=O)CC(Sc3ncccc3C(=O)O)C2=O)sc(C)c1C (configuration not stated)	1.5	6.5	1.9	-4.5	2.6	14.0	/	/
COc1ccc(C(=O)/C=C/Nc2ccc(S(=O)(=O)Nc3onc(C)c3C)cc2)cc1	1.7	46.5*	-4.7	1.2	-2.0	1.1	48.8*	18.4*
On1onc2c3cc(-c4ccccc4)nc3ccc21	-3.9	41.0*	-1.9	1.1	-3.9	-3.9	11.5	5.0*
O=S(=O)(Nc1ncccn1)c1ccc(NC(=S)N2CCN(Cc3ccc(F)cc3Cl)CC2)cc1	-0.1	38.6*	-3.0	5.1	-4.8	-6.3	37.8*	11.1*
O=[N+]([O-])c1cc(Cl)cc(/C=N/NC(=S)Nc2ccc(S(=O)(=O)N3CCOCC3)cc2)c1O	-14.9	97.6*	18.3	2.0	-6.0	4.9	87.7*	63.4*
Cn1c(=O)c2cc(S(=O)(=O)N3CCN(c4ccc(F)cc4)CC3)ccc2n(C)c1=O	-0.7	1.4	/	0.3	-9.4	-1.4	/	/
Cc1ccc(-c2nc(Nc3cccc(O)c3)c3ccccc3n2)cc1	0.5	37.1*	1.2	-0.9	2.8	2.2	32.3	10.2*
COc1cccc(-c2coc3cc4oc(=O)c(CCC(=O)O)c(C)c4cc23)c1	2.2	46.8*	0.1	-0.3	0.5	5.2	47.2*	14.2*
N#Cc1c(-c2ccccc2)nc(SCC(=O)Nc2nnc(C(F)(F)F)s2)[nH]c1=O	1.1	46.4*	-7.9	8.9	0.4	0.5	22.8	5.6*
O=C(OCc1cn([C@H]2C[C@H](c3ccccc3)N(CC3CCCCC3)C[C@@H]2O)nn1)c1ccccc1	-0.2	8.2	-14.7	4.1	-0.9	0.9	/	/
CCCCOc1ccc(C(=O)NC2CCCCN(Cc3ccc(Cl)cc3)C2=O)cc1 (configuration not stated)	-0.3	2.5	/	5.8	1.2	-1.4	/	/
COC(=O)[C@]12C[C@H](CC(=O)NCCCCc3ccccc3)C(=O)N(Cc3ccco3)C1=C[C@H](C1CCCC1)O[C@@H]2C	-1.8	3.4	/	-0.7	1.2	4.3	/	/
O=C(O)c1cccc(N/N=C/c2cn(-c3ccccc3)nc2-c2cccs2)c1	3.7	48.1*	-4.5	-1.5	4.8	13.5	75.9*	36.7*
O=C(NCCc1ccccc1)c1ccc2c(=O)[nH]c3c(C(=O)NCC4CCCO4)sc(=S)n3c2c1 (configuration not stated)	-5.5	91.0*	-6.9	3.4	-2.2	-3.8	93.1*	71.1*
COc1ccc(/C=C2\SC(=S)N(C(Cc3ccccc3)C(=O)O)C2=O)cc1 (configuration not stated)	-10.6	65.0*	-9.4	3.3	-4.5	3.4	71.4*	33.6*	DNA CAG DR=i
O=S(=O)(Nc1nccs1)c1ccc(NCc2cc(Br)cc(Br)c2O)cc1	-0.3	57.7*	1.5	5.3	-5.2	-3.6	40.6*	14.0*
O=C(OC12CCCN(C1)/C(=C/c1cccc(Cl)c1)C2)c1cccc(F)c1 (configuration not stated)	0.7	-0.1	/	1.6	-1.9	-6.6	/	/
COc1ccc(NC(=O)Nc2cc(C)nn2-c2ccccc2)cc1	-1.9	-0.9	/	-0.8	-2.5	-0.3	/	/
Cc1ccc([C@H]2C(C(=O)O)=CC[C@@H](c3cccc(Cl)c3)N2S(=O)(=O)c2ccc(C)cc2)cc1	-0.5	18.7	-12.1	-0.2	1.2	0.3	/	/
CC(NC(=O)c1cc2ccc(C(F)(F)F)cc2nc1N)c1cccc2ccccc12 (configuration not stated)	-0.6	10.1	/	2.8	6.4	0.0	/	/
COc1ccc(Cn2c(O)c(/C=N/NC(=O)c3cccnc3)c3ccccc3c2=O)cc1	1.1	75.5*	-2.0	3.1	-0.5	-8.2	70.8*	32.7*	DNA CAG DR=i
Cc1nc(-c2ccc(S(=O)(=O)Nc3cccc(S(N)(=O)=O)c3)s2)cs1	1.2	4.5	2.8	2.5	-4.2	-2.1	/	/
CCOC(=O)N(C)C[C@H]1OCc2cnnn2CCCC(=O)N([C@H](C)CO)C[C@@H]1C	1.7	0.1	/	-2.0	-2.2	4.3	/	/
SMILES	UHRF1 binding	rCAG RNA binder	ABHD5-PLIN5 inh	LEDGF integ inh	MBD2 inh	PRMT1 inh	rCAG binder conf	dCAG dye counter	others
O=C(O)c1cc([N+](=O)[O-])cc([N+](=O)[O-])c1N1CCN(c2cccc(C(F)(F)F)c2)CC1	-0.6	40.6*	-14.4	-1.3	0.4	0.1	26.7	5.7*
CN(c1ccccc1)c1ccc(/C=C(\CCC(=O)O)c2nc3ccccc3s2)cc1[N+](=O)[O-]	-1.9	70.9*	1.4	2.0	1.3	1.1	77.5*	37.4*
O=C(N/N=C1/CCSC1)c1cc(Br)ccc1O	-4.0	41.0*	-2.1	0.4	-9.8	1.1	15.7	7.3*
CC(C)NC(=O)N[C@H]1C[C@@H]2O[C@@H](CO)CC[C@@H]2O[C@@H]1CCc1ccc(-c2ccccc2F)cc1	2.2	3.6	/	-0.3	1.5	-1.5	/	/
C=CCOC(=O)c1cc(-c2ccc(/C=C3\C(=O)NC(=O)C(C#N)=C3C)o2)ccc1Cl	0.2	62.6*	-19.9	9.7	-2.3	24.7*	87.4*	51.0*
CC(C)c1ccc(NC(=O)Nc2nc(C(N)CCc3ccccc3)cs2)cc1 (configuration not stated)	1.1	30.4	-8.6	1.9	3.1	3.0	/	/
CCOc1ccc(/C=C2/SC(=S)N(C(C(=O)O)c3ccccc3)C2=O)cc1OCC (configuration not stated)	-6.8	11.3	-0.7	5.4	-1.5	-0.1	/	/
COc1ccc(CNS(=O)(=O)CC2NCc3ccc(C)cc32)cc1 (configuration not stated)	-7.8	8.8	/	-1.2	-4.0	3.2	/	/
